High-throughput results deposited in PubChem BioAssay by National Center for Advancing Translational Sciences (NCATS).
This is a sample that favours compounds with a hit; in the whole collection about 18% have one here.
DT40 TDP1 no CPT = qHTS for Inhibitors of human tyrosyl-DNA phosphodiesterase 1 (TDP1): qHTS in cells in absence of CPT. DT40 Tdp1-/- hTDP1 cells, no CPT, ATP luminescence, 48 h. Potency, µM (titrated, usually from 46.2 µM), most hits filed as inhibitors. 420,000 tested, 15% active; note: nearly all actives have a fitted effect of over 55% in size
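Compound effects on proliferation are scored in DT40 Tdp1-/-;hTDP1 cells in the absence of CPT. ATP levels (CellTiter-Glo luminescence) are recorded after a ≥48 hr, 37 °C incubation.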
DT40 TDP1 CPT = DT40-hTDP1 cell growth loss with CPT | chicken DT40 Tdp1-/-;hTDP1 cells + 20 nM CPT, ATP luminescence, 48 h | Potency, µM (titrated, usually from 46.2 µM), hits mostly inhibitors | 420,000 tested, 12% active; note: nearly all actives have a fitted effect of over 55% in size
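Chicken DT40 Tdp1-/- cells complemented with human TDP1, 400 cells/well, exposed to compounds plus 20 nM camptothecin for at least 48 h at 37 C; viability read as ATP content by CellTiter-Glo luminescence.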
TDP1 block = TDP1 (human) enzyme inhibition | recombinant TDP1, AlphaScreen DNA substrate cleavage | Potency, µM (titrated, usually from 130 µM), most hits filed as inhibitors | 350,000 tested, 0.28% active; note: nearly all actives have a fitted effect of over 40% in size
Target sequence (Q9NUW8 whole entry, looked up): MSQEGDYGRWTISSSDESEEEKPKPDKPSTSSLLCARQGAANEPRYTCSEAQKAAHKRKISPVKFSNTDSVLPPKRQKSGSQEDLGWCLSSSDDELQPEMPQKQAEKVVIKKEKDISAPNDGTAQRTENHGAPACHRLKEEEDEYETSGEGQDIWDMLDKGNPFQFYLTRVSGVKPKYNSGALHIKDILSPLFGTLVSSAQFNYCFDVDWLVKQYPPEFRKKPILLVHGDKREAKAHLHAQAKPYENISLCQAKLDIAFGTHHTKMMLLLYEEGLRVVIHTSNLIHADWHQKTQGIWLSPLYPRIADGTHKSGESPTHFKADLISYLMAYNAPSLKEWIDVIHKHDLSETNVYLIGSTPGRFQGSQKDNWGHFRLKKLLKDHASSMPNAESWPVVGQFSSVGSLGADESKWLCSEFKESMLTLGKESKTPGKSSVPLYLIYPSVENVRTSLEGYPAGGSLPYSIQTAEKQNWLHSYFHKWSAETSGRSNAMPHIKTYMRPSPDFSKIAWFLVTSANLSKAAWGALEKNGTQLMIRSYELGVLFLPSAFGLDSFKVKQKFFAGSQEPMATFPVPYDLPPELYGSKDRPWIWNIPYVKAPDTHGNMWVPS
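E. coli-derived human Tdp1, 1 nM final. Cpd preinc 15 min RT; substrate 15 nM final, 5 min RT; AS bead mix 10 ug/ml final, 10 min RT. Signal loss = tyrosine-FITC cleavage. No-enzyme wells = max signal.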
TGFb inhibitor = TGF-b pathway inhibition; HepG2 CAGA-GFP TGF-b/SMAD3 reporter, GFP fluorescence, 18 h; TGF-beta stimulated, 500 pg/mL final; 410,000 tested, 1.2% active; Potency, µM (highest dose often 46.1 µM), usual class: inhibitors; note: nearly all actives have a fitted effect of over 65% in size
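Using HEPG2 CAGA-GFP reporter cells at 1000 cells/well, we pinned test compounds, stimulated with recombinant TGF-beta (500 pg/mL final) and measured total well GFP after 18 h.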
HepG2 viability = kills HepG2 cells in TGF-b inhibitor counter-screen. HepG2 CAGA-GFP viability, ATP luminescence, 18 h. AID 588856. 410,000 tested, 0.76% active. Potency, µM (doses to about 46.1 µM), actives largely listed as cytotoxic
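CellTiter-Glo luminescence gave cytotoxicity after 18 hours at 37 degrees C. The cells were HepG2 CAGA-GFP in 1% FBS DMEM, stimulated with 500 pg/mL TGF-beta after compound addition. %Activity was normalised to no-cell wells (complete cell-killing) and DMSO (no toxicity), and curves were fitted and classified.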
IL1B secr inh = inhibitors of inflammasome signaling (IL-1 beta secretion); activity change, % at 57.5 µM; AID 743279; 360,000 tested, 4.7% active; THP-1 LPS/ATP IL-1B secretion, AlphaLISA, 16 h; hits give low values; in the data active = activity change below about -50%; inconclusive = mostly about -30% to -49%
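THP-1 cells pretreated 1 hr with compounds (up to 57.5 uM final), then stimulated with LPS (250 ng/mL final) plus ATP (1.25 mM final); secreted IL-1B measured by AlphaLISA after 16 hr, decreased signal indicating inhibition.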
A number is an active result; 0 = inactive; ? = inconclusive; - = not tested or not shown; [ ] = another dose, or the depositor's remark. Unless noted, calls come from the whole dose curve; as a rule, active = well fitted curve in the direction sought with a large enough effect; inconclusive = small, poorly fitted or top-dose-only effect, or another doubt; inactive = no such curve, though single readings can be large; an effect the other way counts as inactive or inconclusive.

SMILES | DT40 TDP1 no CPT | DT40 TDP1 CPT | TDP1 block | TGFb inhibitor | HepG2 viability | IL1B secr inh
Cc1cnc(C)c(Nc2nc(C(N)Cc3ccccc3)cs2)n1 (configuration not stated) | ? | ? | - | 0 | 0 | 0
O=C(O)c1ccc(-n2cccc2/C=C2/SC(=O)N(CC(=O)N3CCCC3)C2=O)cc1 | 0 | 0 | 50µM | 0 | 0 | 0
COc1ccccc1C(=O)N(Cc1nc(-c2ccc(Cl)cc2)no1)C(C)C | 16µM | 29µM | 0 | 0 | 0 | 0
S=C(NCCN1CCOCC1)N/N=C/c1ccccc1 | 0 | 0 | 0 | 0 | 0 | 0
COc1ccc(N2CC(NC(=O)/C=C\c3ccccc3)CC2=O)cc1OC (configuration not stated) | 0 | 0 | 0 | 0 | 0 | -
COc1ccc(-c2csc(-c3c(N)c(C(=O)c4ccccc4)n4ccccc34)n2)cc1OC | 2.31µM | 4.11µM | 0 | 0 | 0 | -
O=C(NCCN1CCOCC1)c1cnn(-c2nccc(-c3ccccc3C(F)(F)F)n2)c1C1CC1 | 0 | 0 | - | - | - | -
Cc1ccc(-n2cc(-c3ccc([N+](=O)[O-])cc3)[nH]c2=S)c(C)c1 | 16µM | 16µM | 0 | ? | 0 | 0
CO/N=C(\Cn1ncc(N2CCCC2)c(Cl)c1=O)c1ccc(Cl)cc1 | 23.1µM | 29.1µM | 0 | 0 | 0 | 0
Cc1ccc(S(=O)Cc2ccc(C(=O)NC3CCCCCC3)o2)cc1 (configuration not stated) | 16.4µM | ? | 0 | 0 | 0 | -
COc1cccc(NC(=O)CN(C)C(=O)c2ccccn2)c1 | 0 | 0 | 0 | 0 | 0 | 0
Cc1ccccc1NC(=O)CSC1=Nc2ccccc2C2=NC(Cc3ccccc3)C(=O)N12 (configuration not stated) | ? | ? | 0 | 0 | 0 | -
O=C(CCc1nc2ccccc2c(=O)[nH]1)Nc1cccc(S(=O)(=O)N2CCOCC2)c1 | 0 | 0 | 0[0.505 µM] | 0 | 0 | 0
COc1ccc(-n2nnc(-c3nsc(NC(=O)c4cccs4)n3)c2C)cc1OC | 0 | 0 | 0 | ? | 0 | -
Cc1nc2ccccc2n1/N=C/c1ccc([N+](=O)[O-])o1 | 2.91µM | 1.84µM | - | 11.2µM | 0 | -97.4
O=C(NCCN1CCC(n2c(=O)[nH]c3ccccc32)CC1)c1ccc(F)c(F)c1 | 0 | 0.326µM | - | - | - | -
COc1ccccc1C(=O)NCC(=O)N/N=C/c1cc(Br)ccc1OC(=O)/C=C\c1ccco1 | ? | ? | 0 | 0 | 0 | 0
Cn1cc(S(=O)(=O)N2CCc3ccccc32)cc1C(=O)Nc1ccc(Cl)cc1 | 25.9µM | 25.9µM | - | ? | 0 | 0
Cc1cc(Cl)ccc1C(O)c1ncc(-c2ccc(F)cc2)[nH]1 (configuration not stated) | ? | ? | - | 0 | 0 | 0
Cc1cc(C(=O)CSc2nc3ccc(Cl)cc3[nH]2)c(C)n1CC1CCCO1 (configuration not stated) | 5.8µM | 9.2µM | 0 | ? | 0 | 0
Cc1ccc(S(=O)(=O)Nc2ccc(O)c(Sc3ncn[nH]3)c2)cc1 | 0 | 0 | 0 | 0 | 0 | 0
COC(=O)c1ccc(CN(c2ccc(OC)cc2)S(=O)(=O)c2ccccc2)cc1 | 13µM | ? | - | 0 | 0 | 0
Cc1ccc(NC(=O)CSc2ccccc2NC(=O)c2ccccc2)cc1Cl | 13µM | 15µM | 0 | 0 | 0 | ?
Cn1c(SCC2CCCO2)nnc1C1CCN(Cc2ccc(-c3cccc(Cl)c3)o2)CC1 (configuration not stated) | ? | 0[9.04 µM] | - | - | - | -
CCOC(=O)N1CCN(Cc2nc3cc(NC(=O)c4cccc(C)c4)ccc3n2C(C)C)CC1 | 0.731µM | 0.92µM | 0 | - | 0 | -
SMILES | DT40 TDP1 no CPT | DT40 TDP1 CPT | TDP1 block | TGFb inhibitor | HepG2 viability | IL1B secr inh
COc1ccc(C2Nc3ccccc3C(=O)N2Cc2ccccc2)cc1COc1cccc(C(F)(F)F)c1 (configuration not stated) | - | - | 0 | - | - | -
CCN(CC)S(=O)(=O)c1ccc(OC)c(NC(=O)c2cc([N+](=O)[O-])ccc2N2CCOCC2)c1 | 16µM | ? | - | 0 | 0 | 0
O=C(/C=C/c1ccc(O)c(O)c1)OCCc1ccccc1 | 1.03µM | 1.46µM | 0 | 0 | 0 | 0
COc1ccccc1NC(=O)C1=C(C)Nc2nc(SCc3ccccc3)nn2C1c1ccccn1 (configuration not stated) | ? | 8.2µM | 0 | 0 | 0 | -
COc1ccc2c(CNCc3cccs3)c(C(=O)O)n(Cc3ccccc3F)c2c1 | 0 | ? | 0 | ? | 0 | -
COc1cc(C(=O)Nc2ccc(Br)cc2C(=O)c2cc(OC)c(OC)c(OC)c2)cc(OC)c1OC | 3.7µM | 13µM | 0 | 0 | 0 | 0
O=C(CSc1ccc2nnc(-c3cccnc3)n2n1)Nc1ccc(F)cc1F | 0 | 0 | 0 | 0 | 0 | 0
Cc1noc(C)c1CSc1nc2ccccc2n1CCc1ccccc1 | ? | ? | 0 | ? | 0 | ?
Cc1ccc(OCCC(=O)OCC(=O)Nc2ccc(C)cc2Cl)cc1 | 0 | 0 | 0 | 0 | 0 | 0
CCCCSCc1[nH]c(=O)[nH]c1C(=O)CCCCC(=O)OCC | 0 | 0 | 0 | 0 | 0 | 0
COc1ccccc1CCC(=O)NNC(=O)Cn1nc(C)cc1C | 0 | 0 | - | 0 | 0 | 0
COc1ccccc1CN1CC[C@@]2(CCCN(C(=O)c3cnccn3)C2)C1 | 0 | 0 | - | - | - | -
CCN(CC)CC#CCC(C)(c1ccccc1)c1ccccc1 | 16.4µM | ? | 0 | ? | 0 | ?
CC(C)CN1C(=O)CN(S(C)(=O)=O)CC1(C)C(=O)NC(C)C (configuration not stated) | 0 | 0 | - | - | - | 0
CN(C)c1ccc(/C=C2\CCc3ccccc32)cc1 | ? | ? | - | 0 | 0 | -
CCCS(=O)(=O)c1nc(S(=O)(=O)c2ccc(C)cc2)c(NCCCN2CCCC2=O)s1 | 0 | 0 | 0 | 0 | 0 | 0
Cc1nn(Cc2ccc(C(=O)NC(C)(C)C)o2)c(C)c1Br | 12µM | 23µM | 0 | 0 | 0 | 0
CN1CCN(C2=C(NS(=O)(=O)c3ccccc3)C(=O)c3ccccc3C2=O)CC1 | ? | 23µM | 0 | ? | 0 | 0
CC(=O)c1c(C)oc2c1cc(NS(=O)(=O)c1ccc(C(C)(C)C)cc1)c1ccccc12 | 21µM | ? | 0[2.28 µM] | ? | 0 | -
CCCCc1nc(N2CCN(C(=O)c3ccco3)CC2)c(C#N)c2c1CCCC2 | ? | ? | 0 | ? | 0 | 0
Cc1ccc2[nH]c(=O)c(CN(Cc3ccco3)S(=O)(=O)c3c(C)ccc4nsnc34)cc2c1 | ? | ? | 0 | 0 | 0 | -58
Cc1cc(-c2ccc(C)c(S(=O)(=O)Nc3cc(C)on3)c2)on1 | 0 | 0 | 0 | 0 | 0 | 0
Cn1c(SCC(=O)NC(=O)Nc2ccccc2)nnc1-c1ccncc1 | 0 | 0 | 0 | 0 | 0 | 0
